Assay results: PubChem BioAssay AID596 (National Center for Advancing Translational Sciences (NCATS), 2007)
Hit rate of the full screen: of about 71,000 compounds, about 1,400 (2%) were called active. Roughly 3% stayed inconclusive and do not appear here. Only a selection was taken, and actives are over-represented in it overall. Values without a mark were called inactive. Calls come from the whole dose curve; as a rule, active = well fitted curve in the direction sought with a large enough effect; inconclusive = small, poorly fitted or top-dose-only effect; inactive = no such curve, though single readings can be large or run the other way.
% is set by controls: 0 for no effect and ±100 for the full control effect; potency is the fitted concentration of half-maximal effect.
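Note: actives lower thioflavin S fluorescence by blocking filaments or displacing dye.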

The compounds below were run against Microtubule-associated protein tau (Homo sapiens) (UniProt P10636) (assay: qHTS Assay for Tau Filament Binding). Conditions: recombinant tau filaments, thioflavin S fluorescence, 15 h, filaments grown with octadecylsulfate alongside compound; series mostly up to 57.1 µM; activity change, negative = inhibition: at the top concentration.
Chain of Microtubule-associated protein tau (Homo sapiens) (P10636 whole entry, looked up): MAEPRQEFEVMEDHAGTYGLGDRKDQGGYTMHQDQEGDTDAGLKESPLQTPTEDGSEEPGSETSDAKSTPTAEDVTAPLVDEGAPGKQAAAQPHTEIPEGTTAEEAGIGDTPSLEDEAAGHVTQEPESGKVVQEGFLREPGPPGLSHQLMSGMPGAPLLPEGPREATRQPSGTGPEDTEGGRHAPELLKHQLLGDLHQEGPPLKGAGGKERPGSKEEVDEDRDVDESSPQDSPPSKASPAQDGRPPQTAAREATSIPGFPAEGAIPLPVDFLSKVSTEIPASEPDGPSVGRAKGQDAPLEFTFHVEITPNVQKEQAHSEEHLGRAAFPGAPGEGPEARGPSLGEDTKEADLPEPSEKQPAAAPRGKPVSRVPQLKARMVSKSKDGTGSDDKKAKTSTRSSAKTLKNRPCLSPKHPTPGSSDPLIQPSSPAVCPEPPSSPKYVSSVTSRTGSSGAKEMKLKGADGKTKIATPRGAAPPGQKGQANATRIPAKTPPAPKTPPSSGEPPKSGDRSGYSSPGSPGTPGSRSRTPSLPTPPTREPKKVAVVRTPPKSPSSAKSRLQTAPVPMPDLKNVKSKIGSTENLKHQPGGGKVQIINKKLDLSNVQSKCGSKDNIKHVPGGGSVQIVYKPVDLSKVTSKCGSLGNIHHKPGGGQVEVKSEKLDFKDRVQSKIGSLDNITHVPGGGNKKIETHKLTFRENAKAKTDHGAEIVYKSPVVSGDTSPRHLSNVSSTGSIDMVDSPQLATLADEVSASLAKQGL
In short: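 His-tagged recombinant human tau (exons 2, 3 and 10 included), 1 uM, was induced to fibrillize by 30 uM sodium octadecylsulfate with compound present. After 15 h at 37 C, thioflavine S fluorescence (ex 450, em 510 nm) was read.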
In the case of COC(=O)C1=C(C)NC2=C(C(=O)c3ccccc32)C1c1ccc(-c2ccc(C(=O)O)cc2)o1 (configuration not stated), the Potency is reported as 25.1 µM (active).
In the case of COc1ccc(C(=O)N/N=C2/C(=O)c3c(C)cc(C)cc3CC2(C)C)cc1, the Potency is reported as 5.01 µM (active).
For COc1ccc(CCNC(=O)CCCCn2c(=O)[nH]c3ccccc3c2=O)cc1OC, the “activity change, negative = inhibition” value was -0.2%.
COC(=O)CCNc1ccc2c(c1)OCCO2 was tested, and the “activity change, negative = inhibition” value was 1.2%.
For CCOC(=O)Cn1c2c(c(-c3ccccc3OC)cc1=O)CCCC2, the “activity change, negative = inhibition” value was 0.5%.
In the case of Cc1ccc(Cn2c(C)nc3c(c2=O)c2nc4ccccc4nc2n3Cc2ccco2)cc1, the Potency is reported as 25.1 µM (active).
For CCC(C)(C)n1nnnc1C(c1ccccc1OC)N1CCSCC1 (configuration not stated), the “activity change, negative = inhibition” value was -8.9%.
In the case of C=C(C)C1CC=C(C)C(O)C1 (configuration not stated), the “activity change, negative = inhibition” value is reported as 3.7%.
CCOc1cc(NC(=O)c2ccco2)c(OCC)cc1NC(=O)COc1ccccc1 was tested, and the “activity change, negative = inhibition” value was -5.3%.
CC(=O)Oc1ccccc1C(=O)Nc1ncc([N+](=O)[O-])s1 was tested, and the “activity change, negative = inhibition” value was 0.6%.
For O=c1nc(N2CCOCC2)nc2n1CCO2, the “activity change, negative = inhibition” value was -11.4%.
For c1coc(-c2nc3nc4ccccc4n3nc2-c2ccco2)c1, the Potency was 3.16 µM (active).
Cc1cccn2c(=O)c3cc(C#N)c(=O)n(CCCN4CCOCC4)c3nc12 was tested, and the “activity change, negative = inhibition” value was 2.6%.
In the case of CCc1ccc2oc(-c3ccc(N)cc3)nc2c1, the Potency is reported as 25.1 µM (active).
For N=C(CC(=O)Nc1ccccn1)c1ccccc1, the activity change, negative = inhibition was -2.3% [at 11.4 µM].
For CCN(CC)CCN1C(=O)C(=O)/C(=C(/O)c2ccccc2)C1c1ccccc1F (configuration not stated), the “activity change, negative = inhibition” value was 6.1%.
CCCC(C(=O)NCc1ccco1)N(C(=O)CNS(=O)(=O)c1ccccc1)C1CCCC1 (configuration not stated) was tested, and the “activity change, negative = inhibition” value was -19.1%.
With c1ccc(CSc2nnc(-c3ccco3)c(-c3ccco3)n2)cc1 the Potency was 7.94 µM (active).
N#Cc1nc(N)nc(N(c2ccccc2)c2ccccc2)n1 was tested, and the Potency was 7.94 µM (active).
With COCCn1c(=O)c(-c2cc(F)cc(F)c2)nc2cncnc21 the “activity change, negative = inhibition” value was -1.7%.
For CC(C)Nc1nc(N(c2ccccc2)c2ccccc2)nc(-n2ccnc2)n1, the “activity change, negative = inhibition” value was 5%.
With CCn1c(=N)c(C(=O)NCCCOC)cc2c(=O)n3cccc(C)c3nc21 the “activity change, negative = inhibition” value was -2.4%.
With CC[C@@H]1Cc2cc(O)ccc2C2=C1c1ccc(O)cc1C[C@H]2CC the Potency was 25.1 µM (active).
For COC(=O)Nc1ncc(CN2C(=O)c3ccccc3C2=O)s1, the “activity change, negative = inhibition” value was 1.9%.
For CCOc1ccc(NC(=O)CCS(=O)(=O)c2cccc3nsnc23)cc1, the “activity change, negative = inhibition” value was -9.9%.
CCn1c(COc2cccc(OC)c2)nnc1SCC(=O)N1CCOCC1 was tested, and the “activity change, negative = inhibition” value was 3%.
With CC(C)CNS(=O)(=O)c1ccc(OCC(=O)Nc2ccc3c(c2)OCO3)c(Cl)c1 the “activity change, negative = inhibition” value was 101%.
CCCCCCN(C(=O)CCCCCN1C(=O)NC(c2ccc(C(F)(F)F)cc2)C(C(=O)OCc2ccccc2)=C1C)C(C(=O)NCCCC)c1ccc(OCC(=O)OC)c(C(=O)OC)c1 (configuration not stated) was tested, and the “activity change, negative = inhibition” value was 72.4%.
With C1CCC2OC2C1 (configuration not stated) the “activity change, negative = inhibition” value was 2.7%.
O=C(OCC(COC(=O)c1ccccc1)(COC(=O)c1ccccc1)COC(=O)c1ccccc1)c1ccccc1 was tested, and the “activity change, negative = inhibition” value was 2.5%.
O=C(O)CC(C(=O)O)C(CC(=O)O)C(=O)O (configuration not stated) was tested, and the “activity change, negative = inhibition” value was -2.3%.
CCC1(C)Cc2c(sc3nc4n(c(=O)c23)CCCS4)CO1 (configuration not stated) was tested, and the “activity change, negative = inhibition” value was -15.1%.
With CCCC(=O)Nc1c(O)c2ccccc2[nH]c1=O the “activity change, negative = inhibition” value was 0.1%.
COc1ccc(F)cc1S(=O)(=O)Nc1ccc2c(c1)OCO2 was tested, and the “activity change, negative = inhibition” value was -5.1%.
For O=C1CCCc2c1[nH]c1ccc(Br)cc21, the “activity change, negative = inhibition” value was 33.9%.
CC(C)C[C@@H](CC(=O)N[C@@H](CCC(=O)O)CC(=O)O)NC(=O)[C@@H]1CCCC[C@H]1NC(=O)C[C@@H](NC(=O)C[C@H](CO)NC(=O)[C@@H]1CCCC[C@H]1N)C(C)C was tested, and the “activity change, negative = inhibition” value was -3.3%.
For O=C(CN1CCN(c2ccc(F)cc2)CC1)Nc1cccc(C(F)(F)F)c1, the “activity change, negative = inhibition” value was -3.8%.
C=CCOC(=O)c1ccccc1C(=O)OCC=C was tested, and the “activity change, negative = inhibition” value was 3.3%.
In the case of O=C(Nc1ccccc1)Nc1ccccc1C(=O)NCc1ccco1, the “activity change, negative = inhibition” value is reported as -4.8%.
With COc1ccc(N=Cc2c(O)[nH]c3ccccc23)cc1OC the Potency was 12.6 µM (active).
With CC(=O)N1CCC(C(=O)Nc2nc(-c3ccccc3)ns2)CC1 the Potency was 10 µM (active).
For COc1ccc(C(=O)Nc2ccc3c(c2)OCO3)cc1OC, the “activity change, negative = inhibition” value was -6%.
For FC(F)(F)c1cc(-c2ccco2)nc(N2CCOCC2)n1, the “activity change, negative = inhibition” value was 4%.
For COC(=O)[C@H]1C[C@@H]1[C@H](NC(=O)Oc1ccc(F)cc1)c1ccccc1, the “activity change, negative = inhibition” value was -3.2%.
For Cc1ccc2c(NC(=O)C3CC3)cccc2n1, the “activity change, negative = inhibition” value was -1.6%.
With CC1CCCC(NC(=O)CSc2nccn2C)C1C (configuration not stated) the “activity change, negative = inhibition” value was 9%.
For Cc1nn2c(c1-c1ccccc1)N=C(c1ccco1)CC2c1ccccc1 (configuration not stated), the Potency was 10 µM (active).
